Here are results for 16 compounds from PubChem BioAssay (NCI).

Compounds without any hit were thinned out: in the full panel of roughly 83,000, 20% have a hit.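 In brief: 96-well plates, 48 h treatment, single concentration, percent growth endpoint.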 Unmarked numbers belong to inactive results. Active and inactive are the calls of the source. Rule for the calls: active = growth percent below 10; inactive = the rest.

Assay in all cases: NCI-60 one-dose screen, 48 h (100 = growth as untreated, 0 = no growth, -100 = all killed)
What all share (details): 10 µM unless noted

Assay [1] deals with SR leukemia.
Assay [2] relates to RPMI-8226 leukemia.
Assay [3] concerns OVCAR-5 ovarian.
The subject of assay [4] is OVCAR-4 ovarian.
Assay [5] relates to SK-OV-3 ovarian.
Assay [6] concerns IGROV1 ovarian.
The subject of assay [7] is OVCAR-3 ovarian.
The subject of assay [8] is HS 578T breast.
Assay [9] relates to NCI/ADR-RES ovarian.
Assay [10] concerns T-47D breast.
Assay [11] has as its system BT-549 breast.
For assay [12], the system named is MDA-MB-435 melanoma.
The subject of assay [13] is SW-620 colon.
Assay [14] relates to MCF7 breast.
The subject of assay [15] is HCT-116 colon.
In assay [16] the test system is HCC-2998 colon.
The test system of assay [17] is KM12 colon.
Assay [18] has as its system OVCAR-8 ovarian.

With `COc1cc(C(=O)N2N=C(c3ccc(S(C)(=O)=O)cc3)CC2c2ccco2)cc(OC)c1OC` (configuration not stated), the growth is 8.01% (active) in assay [1]; 44.6% in assay [2]; 89.5% in assay [3]; 84.1% in [4]; 84.3% in assay [5]; -2.69% (active) in assay [6]. For the same compound, the growth in [7] is 5% (active); in assay [8], 74.9%; in assay [9] it was 63.1%; in assay [10], 59.3%; in assay [11], 48.5%; in assay [12], 6.67% (active). For the same compound, the growth in assay [13] was 42.3%; in assay [14] it was 37%; in assay [15] it was 50.6%; in [16], 59.9%; in [17], 49.7%.
For `O=c1c2cc(F)ccc2sc2c(N3CCNCC3)nc3ccc(F)cc3c12`, the growth was -46.3% (active) in [1]; 3.1% (active) in [18]; 60.3% in assay [3]; -63.8% (active) in assay [4]; 84% in assay [5]; 36.3% in [6]. Moreover, the growth in [7] is -84.1% (active); in assay [8], 46.6%; in assay [9], 4.72% (active); in [10], 22.2%; in assay [11], 79.8%; in [12], -94.3% (active). Moreover, the growth in assay [13] was -84.4% (active); in assay [14] it was -62.9% (active); in assay [15] it was -61.2% (active); in assay [16], -90.8% (active); in assay [17], -78.4% (active).
For the compound `COc1cc(C2CC(c3cccc(Br)c3)=NN2C(C)=O)cc(OC)c1OC` (configuration not stated), the growth in assay [1] was 46.3%; in [2], 4.29% (active); in assay [3], 46.5%; in assay [4], 41.7%; in assay [5], 45.3%; in assay [6] it was -17.3% (active). For the same compound, the growth is -22% (active) in assay [7]; 34.6% in assay [8]; -19.5% (active) in [9]; 69.7% in [10]; -8.75% (active) in [11]; -51.2% (active) in assay [12]. In addition, the growth is 24.8% in assay [13]; 22.8% in assay [14]; 17.2% in [15]; -31% (active) in assay [16]; 16.9% in assay [17].
Turning to `NCCCNc1nc2ccccc2c2c(=O)c3cc(F)cc(F)c3sc12`, the growth was -35.8% (active) in assay [1]; 69.7% in [18]; 50.9% in [3]; -62.3% (active) in assay [4]; 83.6% in assay [5]; 77.9% in assay [6]. Besides, the growth in assay [7] is 89.7%; in [8], 76.8%; in assay [9], 84%; in [10], 92.7%; in assay [11], 93.4%; in assay [12], -91.2% (active). The growth in assay [13] is -75.6% (active); in assay [14], 75.5%; in assay [15], 53.2%; in [16] it was 75.3%; in assay [17], 79.1%.
As for `Cc1cccc2c(=O)c3c(sc12)c(NCc1ccccc1)nc1ccccc13`, the growth in assay [1] was 74.4%; in assay [18], 100%; in [3], 75.6%; in assay [4] it was 87.6%; in [5] it was 88.7%; in [6], 74.3%. Further, the growth in assay [7] is 106%; in assay [8], 98.7%; in [9], 97.2%; in assay [10] it was 48.4%; in assay [11], 101%; in [12] it was 109%. In addition, the growth is 95.5% in [13]; 27.2% in [14]; 77% in [15]; 90.3% in [16]; 84.5% in [17].
In the case of `O=C1c2cccc3cccc(c23)C(=O)N1Nc1nc(N2CCOCC2)nc(N2CCN(c3ccccc3)CC2)n1`, the growth in [1] is 23.7%; in assay [18], 71.6%; in [3], 83.8%; in assay [4], 79.9%; in assay [5] it was 54.8%; in assay [6] it was 32.9%. Moreover, the growth was 11.2% in assay [7]; 42.9% in assay [8]; 37.8% in [9]; 37.3% in assay [10]; 37.8% in assay [11]; -12.6% (active) in assay [12]. Besides, the growth in [13] was 32.6%; in assay [14] it was 17.9%; in [15], 31.2%; in assay [16], 77.6%; in assay [17], 48.5%.
Regarding `C/C(=C(/c1ccccc1)c1ccc(N2C(=O)c3cccc4c(N5CCN(C)CC5)ccc(c34)C2=O)cc1)c1ccccc1`, the growth was -9.19% (active) in assay [1]; 83% in assay [18]; 91.9% in assay [3]; 56.6% in assay [4]; 106% in [5]; 69% in assay [6]. Moreover, the growth is 82.7% in assay [7]; 97.9% in assay [8]; 84.9% in assay [9]; 65.3% in [10]; 99.6% in assay [11]; 88.2% in assay [12]. The growth in assay [13] is 80.2%; in [14], 59%; in assay [15], 49.4%; in assay [16] it was 99.8%; in assay [17] it was 79.8%.
In the case of `CCCCn1c(=O)c(-c2cc(-c3ccc(Cl)cc3)nc(-c3ccc(Cl)cc3)c2)cc2cc(Cl)ccc21`, the growth in assay [1] is 106%; in assay [18] it was 101%; in [3], 98.4%; in [4], 105%; in [5], 102%; in assay [6], 103%. Also, the growth in assay [7] is 117%; in assay [8], 108%; in assay [9], 109%; in assay [10] it was 103%; in [11] it was 106%; in assay [12], 103%. Also, the growth is 99.7% in [13]; 98.4% in [14]; 106% in assay [15]; 102% in assay [16]; 102% in [17].
Consider `Cc1c(C(=O)/C=C/Nc2c(Cl)cc(S(N)(=O)=O)cc2Cl)sc2nc3ccccc3n12`, for which the growth in assay [1] is 110%; in [18], 101%; in [3], 106%; in assay [4], 116%; in [5], 111%; in assay [6], 111%. Moreover, the growth in [7] is 107%; in [8], 105%; in assay [9] it was 110%; in [10], 97.8%; in assay [11] it was 102%; in assay [12] it was 103%. Besides, the growth in [13] is 101%; in assay [14], 102%; in assay [15], 105%; in assay [16], 124%; in [17], 101%.
On to `CC([C@H]1CCC2C3CCC4C(=O)C(NC=O)=CC[C@]4(C)C3CC[C@@]21C)N(C)C` (some centres not stated), for which the growth is 54.3% in [1]; 55.9% in [18]; 93.2% in assay [3]; 6.05% (active) in assay [4]; 75.8% in assay [5]; 37.8% in assay [6]. Moreover, the growth in assay [7] is 24.6%; in assay [8] it was 33.6%; in assay [9], 57.5%; in assay [10], -12.7% (active); in [11], 49.5%; in assay [12] it was -26% (active). In addition, the growth in assay [13] was -48.5% (active); in assay [14] it was 17.3%; in [15], -7.83% (active); in assay [16] it was 19%; in [17] it was 17.8%.
Regarding `CN(C)CCNc1nc2ccccc2c2c(=O)c3cc(F)ccc3sc12`, the growth in [1] was -23.5% (active); in assay [18] it was 40.2%; in [3] it was 76.9%; in [4], 29.9%; in [5], 77.1%; in assay [6], 49%. Also, the growth was 38.1% in [7]; 47.8% in [8]; 38.3% in assay [9]; 66.1% in [10]; 64.4% in assay [11]; 1.18% (active) in [12]. Besides, the growth was -48% (active) in assay [13]; 34.3% in assay [14]; -11.2% (active) in assay [15]; -64.5% (active) in [16]; 8.53% (active) in [17].
Regarding `COc1ccc(S(=O)(=O)n2c3ccccc3n3ncc(-c4nnc(C)o4)c23)cc1`, the growth was 24.7% in [1]; 45% in [18]; 30.6% in assay [3]; 81.6% in assay [4]; 54.4% in [5]; 34.4% in assay [6]. Besides, the growth in [7] is 0.366% (active); in [8], 27%; in assay [9], -25.1% (active); in assay [10] it was 41.8%; in assay [11], 49.5%; in [12] it was -21.9% (active). Moreover, the growth was 27% in assay [13]; 18.9% in assay [14]; 18.4% in [15]; 17.1% in [16]; 29.8% in assay [17].
Consider `COc1cc2cc(Oc3ccc(NC(=O)Nc4ccc(Cl)c(C(F)(F)F)c4)cc3)c(C)nc2cc1OCCN1CCOCC1`, for which the growth in assay [1] was -1.99% (active); in [18] it was 13.4%; in [3], 55.6%; in assay [4], 31.6%; in assay [5], 31%; in [6], 34.7%. Moreover, the growth is 16.5% in [7]; 72.6% in [8]; 11.4% in [9]; 22.6% in assay [10]; 48.6% in [11]; 15.5% in [12]. Also, the growth is 15.1% in [13]; 4.87% (active) in assay [14]; 10.3% in assay [15]; 36.9% in [16]; 14.9% in assay [17].
Take `CCOC(=O)CCN(C(=O)Nc1ccccc1)C1CCCCC1`: the growth is 129% in assay [1]; 128% in [18]; 87.4% in assay [3]; 113% in assay [4]; 112% in assay [5]; 93.2% in assay [6]. Moreover, the growth in assay [7] was 118%; in [8], 107%; in assay [9], 106%; in assay [10], 104%; in [11], 118%; in assay [12], 106%. Moreover, the growth in [13] was 102%; in [14], 98.4%; in assay [15] it was 102%; in [16], 74.8%; in assay [17], 108%.
For `Cc1ccc(-c2nc(N3CCN(C(=O)Nc4ccc(Cl)c(C(F)(F)F)c4)CC3)c3ccccc3n2)cc1`, the growth in [1] is 75%; in [18], 73.6%; in assay [3], 86.9%; in assay [4], 77.8%; in assay [5], 81.7%; in [6] it was 78.2%. Moreover, the growth is 74.8% in assay [7]; 82.2% in [8]; 69.1% in [9]; 70.3% in [10]; 93.6% in [11]; 79.7% in assay [12]. In addition, the growth in assay [13] is 84.8%; in assay [14], 62%; in [15], 67.5%; in [16], 85.3%; in [17], 82.9%.
For `CCOC(=O)c1cn2ncnc(Oc3ccc(NC(=O)NCCN(CC)CC)c(Cl)c3)c2c1C`, the growth was -26.6% (active) in assay [1]; 81% in assay [18]; 80.8% in [3]; 90.3% in assay [4]; 92.1% in [5]; 87.3% in assay [6]. The growth in assay [7] was 68.6%; in assay [8], 77.7%; in [9], 77.6%; in [10], 45.4%; in [11] it was 81.9%; in assay [12], 9.11% (active). Moreover, the growth is 28.7% in assay [13]; 58.1% in [14]; 36.5% in [15]; 68.3% in assay [16]; 96.4% in assay [17].
